Giardia FBPA inh – blocks Giardia fructose-bisphosphate aldolase activity; AID 2451; purified Giardia FBPA; Potency, µM (series often up to 59.6 µM), without a hit: at the highest dose activity, negative = inhibition, usual class: inhibitors; 0.71% of 290,000 active; further: nearly all actives have a fitted effect of over 55% in size
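40 nM FBPA preincubated 10 min at RT with compound (up to 57.5 uM final), then substrate plus GAPDH/TPI/NAD/arsenate coupling and diaphorase/resazurin added. Fluorescence read after 20 min at RT, 525/598 nm.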
LmPK inhibitor – blocks Leishmania mexicana pyruvate kinase activity. purified LmPK, Kinase-Glo ATP luminescence, 1 h. 0.37% of 290,000 active. AID 1721. Potency, µM (highest dose often 57.5 µM), for inactives: top-dose activity change, negative = inhibition, actives largely listed as inhibitors
Target sequence (Q27686 whole entry, looked up): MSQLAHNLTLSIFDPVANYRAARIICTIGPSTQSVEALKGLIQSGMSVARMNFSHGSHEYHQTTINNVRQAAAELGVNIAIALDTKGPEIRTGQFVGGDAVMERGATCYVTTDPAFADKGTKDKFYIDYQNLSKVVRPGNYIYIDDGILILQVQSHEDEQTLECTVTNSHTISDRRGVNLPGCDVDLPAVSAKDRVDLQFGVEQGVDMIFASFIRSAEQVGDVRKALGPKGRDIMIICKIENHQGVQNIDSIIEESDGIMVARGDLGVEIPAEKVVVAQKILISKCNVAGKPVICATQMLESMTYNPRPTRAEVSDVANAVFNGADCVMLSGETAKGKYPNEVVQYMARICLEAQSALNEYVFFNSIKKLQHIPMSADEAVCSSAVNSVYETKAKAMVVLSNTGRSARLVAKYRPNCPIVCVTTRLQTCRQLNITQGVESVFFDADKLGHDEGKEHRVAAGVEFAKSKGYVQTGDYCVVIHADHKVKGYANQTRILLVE
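qHTS format; LmPK 0.1 nM; substrates PEP 0.5 mM and ADP 0.1 mM. One-hour room-temperature incubation, then coupled luciferase luminescence; 0.5 nM enzyme wells mark activation.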
Tb PYK inh – T. brucei pyruvate kinase inhibition; Q57TT1; TbPYK enzyme, Kinase-Glo Plus ATP luminescence, 45 min; Potency, µM (series often up to 76.8 µM), without a hit: at the highest dose activity, negative = inhibition, most hits filed as inhibitors; 0.12% of 410,000 active; AID 624173; further: nearly all actives have a fitted effect of over 50% in size
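In this concentration-response screen, enzyme-free wells defined baseline while DMSO plates tracked drift. Each reaction combined TbPYK, substrate, compound and 130 uM ADP for 45 min at room temperature. Kinase-Glo Plus luminescence gave the signal.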
Sm TGR inh – inhibitors of Schistosoma mansoni thioredoxin glutathione reductase; Q962Y6; purified TGR, DTNB reduction, TNB absorbance 405 nm; Potency, µM (highest dose often 114 µM), for inactives: at the top dose activity change, negative = inhibition, actives largely listed as inhibitors; 3% of 360,000 active; AID 485364; further: nearly all actives have a fitted effect of over 60% in size
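First, TGR (20 nM dispensed) and NADPH were mixed with compound. Second, a 15 min room-temperature incubation followed. Third, further NADPH and then DTNB were added to start the reaction. Finally, TNB absorbance was monitored kinetically.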
RE007 growth inh – less growth of the S. pombe RE007 Vpr strain | S. pombe RE007 Vpr strain, BacTiter-Glo ATP luminescence, 24 h | Potency, µM (highest dose often 92.2 µM), for the others: at the highest dose activity change, negative = less growth, actives largely listed as inhibitors | 0.21% of 360,000 active | AID 651644; active means well fitted falling curve with a large enough effect; inconclusive means small, poorly fitted or top-dose-only effect; inactive means no such curve, though single readings can be large or run the other way; further: nearly all actives have a fitted effect of over 50% in size
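Fission yeast strain RE007, carrying one chromosomally integrated HIV-1 vpr copy, was seeded at OD 0.01 in PMG+AL medium with 23 nL pinned compound. After 24 h at 30 °C and 99% humidity, viability was read by BacTiter-Glo luminescence.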
The depositor's hits bear a star; ? = inconclusive; . = no result shown; [ ] = remark or other dose. The list is not random: actives were taken first. Their share in the collection is about 3.3%. Unless noted, the call rests on the fitted dose curve; in most records, active means well fitted curve in the direction sought with a large enough effect; inconclusive means small, poorly fitted or top-dose-only effect, or another doubt; inactive means no such curve, though single readings can be large; an effect the other way counts as inactive or inconclusive. On the % scale 0 is the no-effect control and ±100 the full control effect; potency means the concentration at half of the fitted maximal effect.

SMILES	Giardia FBPA inh	LmPK inhibitor	Tb PYK inh	Sm TGR inh	RE007 growth inh
CP(=O)(Nc1cc(Cl)ccc1Cl)c1nc2c(s1)CCCC2 (stereo unspecified)	7%	-4%	-12%	8.9µM*	19%
Cc1c(S(=O)(=O)c2ccccn2)c(N)n(Cc2ccccc2)c1C	-8%	-6%	-2%	2µM*	2%
COc1cc(N(C)C)cc(CN(C)CCc2ccc([N+](=O)[O-])cc2)c1O	7.9µM*	.	.	.	.
COC(=O)c1ccccc1NC1=C/C(=N\S(=O)(=O)c2cccs2)c2ccccc2C1=O	?	18µM*	-5%	?	-29%
O=C1NC(=O)C(=Cc2ccc(-c3cc(Cl)ccc3[N+](=O)[O-])o2)C(=O)N1	-21%	-3%	18µM*	32µM*	3%
O=C(O)CCc1ccc(-c2cccs2)n1Cc1ccco1	17%	5%	-6%	?	-8%
Cc1ccc(NC(=S)Nc2ccccn2)cc1C	-9%	1%	-16%	-14%	-10%
COc1cc(/C=C2/SC(=Nc3ccc(O)cc3)NC2=O)cc(OC)c1O	-13%	-6%	-4%	7%	6%
CCCOc1ccc(C2Nc3cccc4cccc(c34)N2)cc1	-13%	-1%	-24%	14µM*	0%
CCCCN1C(=O)C(=O)N(CC(=O)Nc2ccc(C(N)=O)cc2)C1=O	.	.	-2%	-1%	8%
O=C(COc1ccc(Cl)cc1)NCC(c1ccco1)S(=O)(=O)c1ccc(F)cc1 (stereo unspecified)	.	.	2%	25µM*	.
O=C(CSc1ccccn1)C12CC3CC(CC(C3)C1)C2	12%	0%	1%	0%	35%
O=C(NCc1ccccn1)C1CCCN(S(=O)(=O)c2cc(Cl)ccc2Cl)C1 (stereo unspecified)	.	.	-12%	.	-13%
CC1CCCC(C)N1/N=C/c1ccc([N+](=O)[O-])cc1 (stereo unspecified)	-7%	0%	-5%	9%	-11%
O=c1c(C(c2ccc(Cl)cc2)c2c(O)nc3n(c2=O)CCCS3)c(O)nc2n1CCCS2	12%	6%	-4%	1.8µM*	2%
O=C1CC(C(=O)Nc2cc(Cl)ccc2Cl)n2ncnc2N1 (stereo unspecified)	-12%	1%	-8%	22µM*	-1%
Cc1ccn2c(Cc3ccccc3)c(-c3ccc(Br)cc3)nc2c1	.	.	8%	.	-3%
Cc1cc(C(=O)NNC(=S)NCc2ccco2)n(C)n1	-5%	-1%	-18%	22µM*	14%
O=C(CSc1nc(O)cc(=O)n1-c1ccccc1)c1ccc(Br)cc1	12%	2%	2%	4%	18%
O=C(CCNS(=O)(=O)c1ccc2c(c1)CCN2C(=O)C1CC1)N1CCN(c2cccc(Cl)c2)CC1	.	.	6%	-2%	.
NC(N)=Nc1cc2ccccc2c2ccccc12	3.2µM*	0%	.	0%	.
COc1ccc(NCC(O)COc2ccc(C(C)(C)C)cc2)cc1 (stereo unspecified)	-6%	4%	0%	-10%	-23%
CCC(CO)Oc1cc(NCc2ccccc2)c2ncn(C(C)C)c2c1 (stereo unspecified)	.	.	-10%	.	-10%
FC(F)(F)c1ccc(C2Nc3cccc4cccc(c34)N2)cc1	-5%	6%	-14%	20µM*	16%
CC#CC#Cc1cccc(=O)o1	-1%	-1%	0%	20µM*	-5%
SMILES	Giardia FBPA inh	LmPK inhibitor	Tb PYK inh	Sm TGR inh	RE007 growth inh
COc1cc(NC(=O)c2ccc3snnc3c2)cc(OC)c1	-11%	1%	-4%	3%	6%
COCCCn1c(SCC(=O)Nc2ccc(NC(=O)c3ccco3)c(OC)c2)nc2ccccc2c1=O	-1%	4%	0%	40µM*	14%
CCOc1ccc2[nH]c(=O)c(CN(CCO)Cc3nnnn3CCc3ccccc3)cc2c1	-12%	6%	3%	-11%	14%
Cc1cc(/C=C2\C(=O)NC(=O)N(c3ccccc3)C2=O)c(C)n1-c1ccc(C(=O)O)c(Cl)c1	-21%	-4%	-13%	28µM*	6%
COc1ccc(C2C3=C(CCCC3=O)Nc3ccc4ncccc4c32)cc1OC (stereo unspecified)	-17%	6%	-1%	20µM*	8%
CCN(CC)c1ccc(C2Nc3cccc4cccc(c34)N2)cc1	-25%	-1%	-4%	-54%	-17%

High-throughput results as filed in PubChem.
